# Assay results: PubChem BioAssay AID2315 (National Center for Advancing Translational Sciences (NCATS), 2010)
# The campaign covered roughly 290,000 compounds. About 27,000 (9.3%) were called active. The entries come from a sample that favours actives as a whole. A number with no mark means an inactive call. Cut-off read from the data, not from the text of the source: active = inhibition mostly above about 28% (no sharp cut-off); inactive = mostly below about 43%.
# Assay: A qHTS for Small Molecule Inhibitors of Shiga Toxin; note: 0% is about no effect
# Details: Vero cells, Shiga toxin protein synthesis inhibition reporter; at 38.7 µM, hits give high values
row,SMILES,inhibition
1,O=C(Cc1ccccc1)Nc1cccc(C(=O)N/N=C/c2ccco2)c1,23.9%
2,O=C(O)CSCc1nc2ccccc2s1,49.5%
3,COC(CNC(=O)c1ccc2c(c1)ncn2-c1cc(C)cc(C)c1)OC,4.27%
4,CC(C)C(=O)Nc1c2c(nn1-c1ccccc1)CSC2,-0.685%
5,CN(Cc1ccccc1)c1nc2c(c(=O)[nH]c(=O)n2C)n1CCSc1nc2ccccc2[nH]1,-8.47%
6,CC(=O)c1ccc(NC(=O)c2cc(-c3cccs3)on2)cc1,35.3%
7,O=c1c2c(nc3cc(-c4cccc(Cl)c4)[nH]n13)CCCC2,59.1% (active)
8,CCOC(=O)N1CCN(C(=O)C(C)NC(=O)c2ccco2)CC1 (configuration not stated),-4.62%
9,Cc1c(CN2CCC(n3nccc3NC(=O)CCc3ccccc3)CC2)cnn1C,4.45%
10,CC(C)(C)N(Cc1ccccc1)C(=O)c1ccncc1,-5.35%
11,Nc1nonc1-n1nnc(C(=O)N/N=C\c2ccncc2)c1CN1CCCCC1,-10.8%
12,O=[N+]([O-])c1cccc(/C([O-])=C(/C(=S)Nc2ccccc2F)[n+]2ccccc2)c1,83.4% (active)
13,CSCCC(NS(=O)(=O)c1ccc(C)cc1)C(=O)N1CCCC1 (configuration not stated),-8.89%
14,COc1ccc(-c2ccc(CCC(=O)O)n2NC(=O)c2ccc(C(C)(C)C)cc2)cc1,21% (active)
15,CCc1ccc(NC(=O)CN2CCC(C(=O)c3ccc(OC)cc3)CC2)cc1,-10.2%
16,Cc1ccc(-n2nc3cc(Cl)c(NC(=O)c4ccco4)cc3n2)cc1,75.3% (active)
17,COc1ccc(S(=O)(=O)N(CC(=O)NCc2ccco2)c2ccc(F)cc2)cc1,35.2%
18,O=C(O)c1ccc(NC(=O)c2cn(-c3ccccc3)nc2-c2ccc(Cl)cc2)cc1,24.5%
19,COc1ccc(CCN(C(=O)COc2ccccc2)c2nc(-c3ccccc3)cs2)cc1OC,-8.73%
20,CC(=O)c1ccc(N2CCN(C(=O)c3ccc4nc[nH]c4c3)CC2)cc1,29.9% (active)
21,CCCCSCCCNC(=O)C1CCC(CNS(=O)(=O)c2ccc(NC(C)=O)cc2)CC1 (configuration not stated),-4.92%
22,Cc1cccc(NC(=O)CCn2c(=O)oc3ccccc32)c1,63.6%
23,Cc1nnc(OCC(=O)NCCC2=CCCCC2)c2ccccc12,-1.67%
24,Clc1cccc(N=C2NN=C(c3ccc4c(c3)OCCO4)CS2)c1,95.2% (active)
25,Cc1ccc(NS(=O)(=O)c2cn(C)c(=O)n(C)c2=O)c(C)c1,3.31%
26,O=C1c2ccccc2C(=O)c2c1cccc2N1CCN(Cc2ccccc2)CC1,47.7%

row,SMILES,inhibition
1,CCOc1c(Cl)cc(/C=N/O)cc1OC,59.8%
2,CC1CCc2c(sc(NC(=O)c3ccc(Cn4cc(Br)cn4)o3)c2C(N)=O)C1 (configuration not stated),14.4%
3,O=C(Nc1cccnc1)c1cc2cc(Br)ccc2oc1=O,28.7%
4,Cc1cc(C(=O)NNC(=S)Nc2ccccc2C)cs1,66.8% (active)
5,CCC(C)(C)c1ccc(Oc2ccc(NC(=O)COC(=O)C3=COCCO3)cc2)cc1,23.6%
6,C=CCn1c(SCc2c(C)noc2C)nc2sc3c(c2c1=O)CCC(C)C3 (configuration not stated),-12.7%
7,CC(=O)Nc1cccc([N+](=O)[O-])c1,17.7%
8,Cc1cc(OCC(=O)Nc2c(C)n(C)n(-c3ccccc3)c2=O)ccc1[N+](=O)[O-],-12.8%
9,Cc1ccc(C(=O)Nc2cccc3ncccc23)cc1[N+](=O)[O-],11.7%
10,C/C(=C\C(=O)c1ccccc1)Nc1cccc(O)c1,141% (active)
11,O=C(Nc1ccc2c(c1)CCC2)c1cccc(S(=O)(=O)N2CCN(c3ccc(F)cc3)CC2)c1,86.5% (active)
12,Cc1cccc(N2C(=O)NC(=O)/C(=C\c3cnn(-c4ccccc4)c3)C2=O)c1,65.5% (active)
13,CC1CCCC(NC(=O)c2cccc(N3CCCC3=O)c2)C1C (configuration not stated),87.5% (active)
14,COc1cc(OC)cc(-c2nnc(N(C)C(=O)c3ccncc3)s2)c1,-6.02%
15,CN1CCN(S(=O)(=O)c2ccc(NC(=S)NC(=O)C3CC3)cc2)CC1,11.7%
16,COCCn1c(SCC(=O)Nc2nc(C)cs2)nnc1C(C)C,-5.99%
17,Cc1ccc2c(c1)N(CC(=O)NCCc1ccc(Cl)cc1)C(=O)c1cccnc1O2,4.91%
18,Nc1ccc(SCCN2C(=O)c3ccccc3C2=O)cc1,85% (active)
19,Cc1cc(Cl)c(S(=O)(=O)Nc2ccc3c(c2)OCCO3)cc1OCC(N)=O,99.8% (active)
20,COc1ccc(N(Cc2cc3cc(OC)ccc3[nH]c2=O)S(C)(=O)=O)cc1,-19.8%
21,Cc1cccc(N2Cc3ccccc3C2=NC(=O)c2ccc(Cl)nc2)c1,0% (active)
22,CC(C(=O)N=Nc1c(O)n(C)c2ccc(Br)cc12)n1cnc2ccccc2c1=O (configuration not stated),-6.1%
23,Cc1ccc2[nH]c3c(=O)n(CC(=O)NCCc4ccc(Cl)cc4)ncc3c2c1,21.6%
24,CC(C)OCCCNC(=O)CN1C(=O)/C(=C/c2ccccc2F)Oc2ccccc21,-4.44%
25,Cc1ccc(NC(=O)COc2ccc(/C=N\NC(=O)c3cccnc3)cc2)cc1C,11.2%
26,COc1ccc(C2(C)NC(=O)N(CC(=O)c3ccc4c(c3)OCO4)C2=O)cc1 (configuration not stated),20.5%

row,SMILES,inhibition
1,COc1cc(/C=N/NC(=O)c2cc(C)n(-c3ccc(F)cc3)c2C)cc(OC)c1O,43.1% (active)
2,CCSc1nnc(-c2cc3c(s2)-c2ccccc2CC3)o1,73.3% (active)
3,O=C(Nc1cccc2cccnc12)c1cccc(N2C(=O)CCC2=O)c1,30.9%
4,O=C(NCc1ccco1)c1nn2cccnc2c1Cl,18.5%
5,COC(=O)c1sc(-c2ccc(C(C)(C)C)cc2)cc1NC(=O)/C=C/C(=O)O,108% (active)
6,CCN1C(=O)/C(=c2\s/c(=C3\Sc4ccccc4N3C)c(=O)n2C)N(C)C1=S,40.9% (active)
7,Cc1cc(S(=O)(=O)NCC(C)C)ccc1OCC(=O)NC1CC1,-1.92%
8,CCn1c(CC(=O)Nc2ccccc2)nnc1SCC(=O)N1CCOCC1,-10.2%
9,Oc1ccc(Br)cc1/C=N/Nc1ccccn1,66.3% (active)
10,O=C(COc1ccc([N+](=O)[O-])cc1)Nc1cccc(C(=O)Nc2ccccc2C(=O)O)c1,-17.8%
11,COc1ccc2c(c1)C(c1cccs1)=NNC(c1cccnc1)=N2,39.6%
12,COc1ccc(CNC(=O)C2CCN(S(=O)(=O)c3ccc(SC)cc3)CC2)cc1,-9.94%
13,COc1ccc2[nH]cc(/C=C(/C#N)S(=O)(=O)c3ccccc3)c2c1,-6.23%
14,CCCNC(=O)c1ccc(Cl)c(Cl)c1,-6.36%
15,CCOC(=O)c1cc2c(nc1NC(=S)Nc1ccccc1)CC(C)(CC)OC2 (configuration not stated),-8.83%
16,COc1ccc(S(=O)(=O)N2CCCC(C(=O)NCCCn3ccnc3)C2)cc1OC (configuration not stated),-5.4%
17,COc1ccc(Oc2coc3cc(OC(=O)c4cncc(Br)c4)ccc3c2=O)cc1,31.4%
18,CSCCC(NS(=O)(=O)c1ccc(C)cc1)C(=O)NCCc1c[nH]c2ccccc12 (configuration not stated),-5.02%
19,CCC1CCCCN1C(=S)Nc1ccc(S(=O)(=O)Nc2ncccn2)cc1 (configuration not stated),8.74%
20,O=c1c(-c2ccccc2Cl)c[nH]n1-c1ccccc1,9.18%
21,CC(=O)Nc1ccc(-c2csc(NC(=O)Nc3ccccc3)n2)cc1,42%
22,CC(C)Oc1ccc(/C=C(\NC(=O)/C=C/c2ccco2)C(=O)NCCc2nc3ccccc3[nH]2)cc1,14.2%
23,COCc1c(C(=O)N/N=C/C2CC=CCC2)nnn1-c1nonc1N (configuration not stated),-2.4%
24,C/C(=N/NC(=O)c1cc(Cl)ccc1O)C12CC3CC(CC(C3)C1)C2,25.6%
25,COc1ccc(Nc2nc(-c3cccnc3)nc3ccccc23)cn1,-3.47%
26,O=[N+]([O-])c1ccc(N(CCO)Cc2ccccc2)c([N+](=O)[O-])c1,6.65%

row,SMILES,inhibition
1,CCN(CC)C(=O)C(=O)c1cn(CC(=O)NCc2ccc3c(c2)OCO3)c2ccccc12,-11.5%
2,CCOc1ccc2nc(N(CCCN(C)C)C(=O)c3ccc(C(=O)c4ccccc4)cc3)sc2c1,-6%
3,COc1ccc(N2CCN(C(C)=C3C(=O)c4ccccc4C3=O)CC2)cc1,66.2% (active)
4,COc1ccc(NC(=O)CC2COc3ccccc3O2)c(OC)c1 (configuration not stated),25%
5,CCOc1ccccc1NC(=O)Cn1nnc(C(=O)NCc2cccs2)c1N,-4%
6,COc1ccc(/C(N)=N/OC(=O)CCCc2ccccc2)cc1,89.8% (active)
7,Cn1c(=O)[nH]c(=O)c2c1nc(Br)n2CCCCSc1nc2ccccc2o1,39.4%
8,COc1ccc(C(C(=O)NC2CCCC2)N(CCCO)C(=O)Cn2nnc(-c3ccc(C)o3)n2)cc1 (configuration not stated),-6.08%
9,Cc1cccc(Nc2nc(-c3ccccc3)cs2)n1,150% (active)
10,CC(C)(C)NS(=O)(=O)c1ccc(NC(=O)NC2CCCCC2)cc1,56.6%
11,COc1ccc(N(C)C(=O)CCS(=O)(=O)c2cccc3nsnc23)cc1,-7.02%
12,CS/C(=C\C(=O)c1ccco1)Nc1ccccc1Cl,53.1% (active)
13,COc1ccc(C(=O)NC(=S)N2CCNC(=O)C2CC(=O)OC(C)C)cc1 (configuration not stated),-13.5%
14,COc1ccccc1CNS(=O)(=O)c1c(C)[nH]c(C)c1C(=O)N1CCCCC1,2.2%
15,Cc1ccc(C)c(NC(CC(=O)c2ccccc2)C(=O)OCC(=O)c2cccs2)c1 (configuration not stated),-2.14%
16,O=S(=O)(c1cc(Cl)ccc1Cl)N1CCN(Cc2ccco2)CC1,-10.2%
17,Cc1ccc(-c2nnc(-c3ccc(NC(=O)c4cccs4)cc3)o2)cc1,-3.6%
18,O=C(C[C@H]1C(=O)N(c2ccc(F)c(F)c2)C[C@@H]1Cc1ccccc1)Nc1ccccc1,-3.22%
19,CN1CCC(CN)(N2CCN(c3ccccc3)CC2)CC1,-6.52%
20,Cc1c(C(=O)N2CCCC2)c(S(=O)(=O)NCC(C)c2ccccc2)c(C)n1C (configuration not stated),-3.94%
21,O=C(NCCCn1ccnc1)C1CCCN(S(=O)(=O)c2cc(Cl)ccc2Cl)C1 (configuration not stated),-13%
22,Cc1ccc(NNC(=O)c2cccs2)cc1Cl,22.1%
23,O=C(Nc1cccc2cccnc12)C(F)(F)F,-8.11%
24,O=C(N/N=C/c1ccc([N+](=O)[O-])o1)c1cn(-c2ccccc2)nc1-c1ccc(F)cc1,8.71%
